# Laboratory results reported in the supplement of paper PMC6897291.
# Where a name gives a salt, the structure may show the parent alone.
# System: RIVA
# Test: growth inhibition by drug alone (1 - RLU/untreated control) (fraction); higher = stronger inhibition
# Settings: 177Lu-lilotomab satetraxetan 0 ug/ml
# Procedure: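 RIVA (RI-1) ABC-DLBCL cells were pretreated or not for 18 h with 0.5 ug/ml 177Lu-lilotomab satetraxetan (600 MBq/mg), washed and seeded (3000 cells/well) on 384-well plates pre-printed with the Selleck Cambridge Cancer Compound library. Viability was read by RealTime-Glo luminescence on days 3-6 after seeding. Effect = 1 - RLU/mean RLU of the 48 untreated no-drug control wells per plate; Bliss score = (M-E)/(1-Fa).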
SMILES,"growth inhibition by drug alone (10 nM, time (day): 3)","growth inhibition by drug alone (10 nM, time (day): 4)","growth inhibition by drug alone (10 nM, time (day): 5)","growth inhibition by drug alone (10 nM, time (day): 6)","growth inhibition by drug alone (100 nM, time (day): 3)","growth inhibition by drug alone (100 nM, time (day): 4)","growth inhibition by drug alone (100 nM, time (day): 5)","growth inhibition by drug alone (100 nM, time (day): 6)"
O=C(c1ccc(OCCN2CCCCC2)cc1)c1c(-c2ccc(O)cc2)sc2cc(O)ccc12 [Evista (Raloxifene Hydrochloride)],0.0573,-0.0405,-0.151,-0.472,-0.0542,-0.0819,-0.167,-0.432
c1ccc(-c2nn3c(c2-c2ccnc4cc(OCCN5CCOCC5)ccc24)CCC3)nc1,-0.0878,-0.000924,-0.142,-0.487,-0.472,-0.252,-0.3,-0.522
COc1ccc(C2=N[C@@H](c3ccc(Cl)cc3)[C@@H](c3ccc(Cl)cc3)N2C(=O)N2CCNC(=O)C2)c(OC(C)C)c1 [Nutlin-3],-0.198,-0.261,-0.371,-0.533,-0.567,-0.492,-0.511,-0.69
CC(=O)Nc1cccc(-n2c(=O)n(C3CC3)c(=O)c3c(Nc4ccc(I)cc4F)n(C)c(=O)c(C)c32)c1,0.0319,0.00936,-0.0739,-0.235,0.213,0.171,0.0872,-0.0469
CC[C@H]1OC(=O)[C@H](C)[C@@H](O[C@H]2C[C@@](C)(OC)[C@@H](O)[C@H](C)O2)[C@H](C)[C@@H](O[C@@H]2O[C@H](C)C[C@H](N(C)C)[C@H]2O)[C@](C)(O)C[C@@H](C)CN(C)[C@H](C)[C@@H](O)[C@]1(C)O [Azithromycin (Zithromax)],0.16,0.206,0.16,0.0424,0.0514,0.129,0.0797,-0.0131
